# Test results as given in the supplement of paper PMC4166925.
# ± gives the standard deviation of the averaged measurements. In all, about 33,000 sequences were measured (“E-score (dimensionless, -0.5 to 0.5)”: median about -0.049, highest 2% from about 0.37 on). This is one part of a sample in which the highest values are shown more often than they occur.
# Test system: T1, PmTbr T-box DNA-binding domain (GST fusion)
# T1 sequence: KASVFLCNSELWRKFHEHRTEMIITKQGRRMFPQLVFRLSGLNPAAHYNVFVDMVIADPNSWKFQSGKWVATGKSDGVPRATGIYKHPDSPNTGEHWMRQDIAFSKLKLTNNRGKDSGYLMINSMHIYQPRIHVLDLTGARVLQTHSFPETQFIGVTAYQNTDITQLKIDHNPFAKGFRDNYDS
# Test: PBM E-score of 8-mer (E-score (dimensionless, -0.5 to 0.5)); Tbr is Tbrain of the sea star Patiria miniata (Pm) or the sea urchin Strongylocentrotus purpuratus (Sp); higher = stronger binding preference
# Conditions: the construct has about 5 more residues each side
# Description: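 Universal protein-binding microarray (Agilent AMADID 016060, 60-bp probes with a 35-bp variable region) incubated with 200 nM GST-fused Patiria miniata Tbr T-box DNA-binding domain (residues 272-466) in PBS pH 7.5. Scored for every ungapped 8-mer (given with its reverse complement) by the Universal PBM Analysis Suite as E-score (modified Wilcoxon-Mann-Whitney enrichment, range -0.5 to 0.5; >0.45 counts as bound) and Z-score of median probe intensity. Two replicate arrays (datasets 1 and 2).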
# 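Also: 200 nM protein in PBS on universal arrays averaged over duplicate arrays.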
row,Sequence,PBM E-score of 8-mer
1,CTGCCAAA,0.186 ± 0.061
2,CACCTGTA,0.391 ± 0.009
3,CAAGTGCG,0.389 ± 0.015
4,TGTGCGAA,0.448 ± 0.0066
5,AGTGTTGG,0.3857 ± 0.0032
6,CGTGTTAC,0.349 ± 0.015
7,GGGCGTTA,0.276 ± 0.0092
8,ACCACCTA,0.205 ± 0.0085
9,CTCATCAC,0.249 ± 0.0053
10,GCGTGTTA,0.336 ± 0.036
11,CCACGTTA,0.131 ± 0.0074
12,GACACTCC,0.336 ± 0.029
13,CTGACACC,0.464 ± 0.0063
14,GAAGTGTC,0.454 ± 0.0065
15,ACCTGGGG,0.0226 ± 0.0096
16,CGTACTTA,-0.115 ± 0.042
17,ATAACGCC,0.237 ± 0.023
18,AGAAGGTA,-0.2003 ± 0.00059
19,CGTGGCAC,0.233 ± 0.052
20,TAACAAGA,0.0263 ± 0.085
21,AGCGTTCG,0.214 ± 0.068
22,CAAGGTCA,0.0991 ± 0.0032

row,Sequence,PBM E-score of 8-mer
1,GGCTCACA,0.0846 ± 0.0034
2,AGGTGACA,0.4826 ± 0.00079
3,CAGTAAAC,-0.125 ± 0.0037
4,CAAGCACC,0.129 ± 0.016
5,GACCTTGC,-0.145 ± 0.021
6,GTACAGCA,-0.0813 ± 0.032
7,AATGTGTG,0.408 ± 0.014
8,CAAGTTGA,0.116 ± 0.0034
9,ACACCCCG,0.397 ± 0.029
10,TAGGTGCA,0.22 ± 0.024
11,CGGTGGTA,-0.00583 ± 0.042
12,AGACGTAA,-0.2 ± 0.092
13,AGCTGGGC,-0.222 ± 0.056
14,CACTTCCG,0.37 ± 0.013
15,ATCACATA,0.297 ± 0.028
16,GACAACAA,0.194 ± 0.046
17,GAATTGTC,0.184 ± 0.0043
18,TATTCACA,0.411 ± 0.029
19,CAGTGACG,0.134 ± 0.011
20,GACCTCGC,0.0974 ± 0.064
21,AGGCTGAA,-0.124 ± 0.018
22,AGCGAACA,0.0494 ± 0.02

row,Sequence,PBM E-score of 8-mer
1,AAGAGCGT,-0.119 ± 0.04
2,AGTAACAG,0.037 ± 0.085
3,AGTGTGGA,0.354 ± 0.0036
4,GGGTATTA,-0.139 ± 0.091
5,CTTCGCGA,0.277 ± 0.011
6,ATCGTTGA,-0.173 ± 0.031
7,CACACATG,0.352 ± 0.0023
8,GCCCAACA,0.0617 ± 0.0082
9,GATGTCAC,0.304 ± 0.0034
10,ATGAGGTA,-0.093 ± 0.027
11,AGGTGGTA,0.415 ± 0.0043
12,CACAACAC,0.387 ± 0.02
13,GATATAAC,0.115 ± 0.0035
14,AGCGTGAA,0.381 ± 0.004
15,CGTGCGGA,0.0633 ± 0.03
16,GAGGCGCC,0.269 ± 0.018
17,ACCCAGTA,-0.234 ± 0.012
18,CACTAAGA,0.0202 ± 0.013
19,CCCACACA,0.17 ± 0.0076
20,ACAGTAAC,0.186 ± 0.054
21,GTTGACGA,0.211 ± 0.012
22,GTGACGAA,0.371 ± 0.014

row,Sequence,PBM E-score of 8-mer
1,AGTAGGTC,-0.148 ± 0.05
2,ACACTTGC,0.407 ± 0.013
3,AGTGACAT,0.309 ± 0.017
4,ACAACTGA,0.172 ± 0.019
5,GAGAGATA,-0.0805 ± 0.045
6,AACGTGTC,0.4102 ± 0.0015
7,TACTAGTA,-0.163 ± 0.035
8,CCGCGAAC,0.271 ± 0.036
9,AGGTGTGG,0.483 ± 0.0024
10,TCTCACCA,0.372 ± 0.011
11,GTTTCACA,0.36 ± 0.027
12,AGAAGGTC,-0.315 ± 0.034
13,AGGTGGAG,0.141 ± 0.0032
14,CGAATCAC,0.124 ± 0.029
15,CTACAGGC,-0.125 ± 0.0056
16,ATGCGATC,-0.0333 ± 0.042
17,AAAAGCTT,-0.0359 ± 0.065
18,GTAAGCAA,-0.113 ± 0.031
19,CACACCTA,0.476 ± 0.009
20,ACAGGGCG,0.0776 ± 0.037
21,CTAGGTGA,0.398 ± 0.014
22,AAGTGGGG,0.189 ± 0.07
